SMILES strings stand for the structures. Inconclusive results are not listed. Where a call stands in place of a potency, no number is given. Unmarked numbers belong to inactive results. Activity calls are given as the source filed them. The call rests on the fitted dose curve; in most records, active means well fitted cell-killing curve with a large enough effect; inconclusive means small, poorly fitted or top-dose-only effect, or effect the other way; inactive means flat fitted curve, though single readings scatter. Where a SMILES comes first, the peptide text is derived from it. [ ]: non-standard residue; d: D form. 2Abz = Nc1ccccc1C(=O)O

The test system of this assay is SKOV3. The experiment in a line: Primary qHTS to identify gynecologic anti-cancer compounds using libraries of approved drugs and bioactive compounds (AID 1345084). Further: nearly all actives have a fitted effect of over 55% in size. To be noted: Gynecologic cancer cell panel viability, ATPlite luminescence, 48 h; series mostly up to 57.5 µM. In outline: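 Five-concentration response, 48 h; readout is ATP-driven luciferase luminescence.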
Consider `CC(=O)O[C@H](C[C@@H](C)[C@H]1C(=O)[C@H](O)[C@@]2(C)[C@@H]3CCC4C(C)(C)[C@@H](O[C@@H]5OC[C@H](O)[C@H](O)[C@H]5O)CC[C@@]45C[C@@]35CC[C@]12C)[C@@H]1OC1(C)C` (stereo partly specified), for which the Potency entry is “inactive”.
For the compound `CC1OC(OC2C(C)OC(OC3C(OC(=O)/C=C/c4ccc(O)cc4)C(CO)OC(OC4(COC(=O)/C=C/c5ccc(O)cc5)OC(CO)C(O)C4O)C3OC3OCC(O)(CO)C3O)C(O)C2O)C(O)C(O)C1O` (stereo unspecified), the activity change, negative = cytotoxicity is 28.4% [at 11.6 µM].
Regarding `CC(/C=C/[C@]1(O)[C@@]2(C)CO[C@@]1(C)C[C@@H](O)C2)=C\C(=O)O[C@@H]1O[C@H](CO)[C@@H](O)[C@H](O)[C@H]1O`, the Potency entry is “inactive”.
For the compound `C=C1C(=O)OC2CC(C)=C(C(C)CCCO[C@@H]3O[C@H](CO)[C@@H](O)[C@H](O)[C@H]3O)C(O)C12` (stereo partly specified), the Potency result is “inactive”.
As for `O=C(O[C@H]1[C@@H]2C[C@@H]3OC[C@@](O)([C@H]2[C@H](O[C@@H]2O[C@H](CO)[C@@H](O)[C@H](O)[C@H]2O)O3)[C@@H]1O)c1ccccc1`, the Potency entry was “inactive”.
On the same count and under the same terms, in the case of `CC(=O)c1c(C)cc(O)cc1O[C@@H]1O[C@H](CO)[C@@H](O)[C@H](O)[C@H]1O` it was “inactive”; in that of `CC1CCC(=O)CC(O)C(O)CC(=O)O1` (stereo unspecified), “inactive”; in that of `CC1(C)CC2C(O)C3=C(CC(C)(O)C2C1)C(=O)OC3O` (stereo unspecified), “inactive”.
Take `CC[C@H](/C=C/[C@@H](C)[C@H]1CC[C@H]2[C@@H]3CC=C4C[C@@H](O)CC[C@]4(C)[C@H]3CC[C@]12C)C(C)C`: the activity change, negative = cytotoxicity was 8.88% [at 6.55 µM].
In the case of `CC(=O)O[C@H]1[C@H](C)[C@@H](O)[C@H]2[C@@H]1C=C(C(=O)O)[C@H]1C[C@@H]3[C@H]([C@H]21)[C@H]1C(=O)O[C@@H]2CC[C@@]3(C)O[C@]1(O)[C@@H]2C`, the Potency entry is “inactive”.
Still for that read-out and setting: then `CC(=O)OC(CSC1CCC(=O)OC(C)CCC(=O)C1)C(=O)O` (stereo unspecified), with “inactive”.
As for `CC(/C=C/C1(O)C(C)CC(O)CC1(C)C)OC1OC(CO)C(O)C(O)C1O` (stereo unspecified), the Potency entry is “inactive”.
The same measure, in the same setting: in the case of `CC(=O)N[C@H]1CCN(c2ccc(C3=NOC(CN[S+](=O)([O-])C(C)C)C3)cc2F)C1` (stereo partly specified) it was “inactive”.
On to `CC1CCC2C(C)(C)C(O)CCC2(C)C12Cc1c(O)cc3c(c1O2)C(N)=NC3` (stereo unspecified), for which the Potency result is “inactive”.
On the same count and under the same terms, in the case of `CNC(=O)Nc1ccc(OC)c(NC(=O)NC(=O)c2cc(F)c(F)cc2Cl)c1` it was “inactive”; in that of `CCCC(N[C@@H](C)C(=O)N1[C@H](C(=O)O)C[C@@H]2CCCC[C@@H]21)C(=O)OCC` (stereo partly specified), “inactive”.
Consider `C/C=C(\C)C(=O)O[C@@H](C)[C@H]1CC[C@]2(O)C3CCC4C[C@@H](OC5CC(OC)C(OC6CC(OC)C(OC7CC(OC)C(OC8OC(C)C(OC9OC(CO)C(O)C(O)C9O)C(OC)C8O)C(C)O7)C(C)O6)C(C)O5)CC[C@]4(C)C3[C@H](O)[C@@H](O)[C@]12C` (stereo partly specified), for which the activity change, negative = cytotoxicity is -4.09% [at 6.55 µM].
The same measure, in the same setting: then `CC1OC(O[C@H]2[C@@H](O)C[C@@]3(C)C([C@H](O)C[C@]4(C)C3CC=C3C5CC(C)(C)CC[C@]5(C(=O)OC5OC(CO)C(O)C(O)C5OC5OCC(OC6OCC(OC7OCC(O)C(O)C7O)C(O)C6O)C(OC6OCC(O)(CO)C6O)C5O)CC[C@]34C)[C@]2(C)CO)C(O)C(O)C1O` (stereo partly specified), with -0.54% [at 6.55 µM].
For `CCC(=O)N[C@@H]1Cc2ccccc2[C@H](c2ccccc2)C1`, the Potency entry was “inactive”.
The same measure, in the same setting: then `CCC(C)C1NC(=O)C2CCCN2C(=O)C(C(C)C)NC(=O)c2ccccc2NC(=O)C(Cc2ccc(O)cc2)NC(=O)C(C)NC(=O)C(C(C)O)NC1=O` (stereo unspecified) (cyclo([2Abz]VPITAY); configuration not given here), with “inactive”; and `C=C1CCC2C(C)(C(=O)O)CC(O)CC2(C)C1CC/C(C)=C/C(=O)O` (stereo unspecified), with “inactive”; and `COc1cc([C@@H]2Oc3c(OC)cc(CCCO)cc3[C@@H]2CO[C@@H]2O[C@H](CO)[C@@H](O)[C@H](O)[C@H]2O)ccc1O`, with “inactive”.
In the case of `COc1cccc(-c2ccc([C@@H](Oc3cc(-c4ccc(C[C@H](N)C(=O)O)cc4)nc(N)n3)C(F)(F)F)cc2)c1`, the Potency result is “inactive”.
The same measure, in the same setting: then `CCNC(=O)CCC/C=C\C[C@@H]1[C@@H](/C=C/C(O)CCc2ccccc2)[C@@H](O)C[C@@H]1O` (stereo partly specified), with “inactive”.
The same measure, in the same setting: in the case of `Cc1[nH]cnc1C1CCN(c2nc3cccc4c3n2CCC4=O)CC1` it was “inactive”.
Take `C=C(C)[C@@H](C)[C@H]1O[C@]23C[C@]4(CO2)C(CCC2[C@@]5(C)CC[C@H](O[C@@H]6OC[C@H](O)[C@H](O[C@@H]7O[C@H](CO)[C@@H](O)[C@H](O)[C@H]7O)[C@H]6O[C@@H]6O[C@@H](CO)[C@H](O)[C@H]6O)C(C)(C)C5CC[C@]24C)C3[C@@](C)(O)[C@@H]1OC(C)=O` (stereo partly specified): the activity change, negative = cytotoxicity is 6.78% [at 11.6 µM].

The values are drawn from PubChem BioAssay (NCATS).
